{"source": "the supplement of paper PMC7724964"}
{"target": "KDM6A 1-520 TPR_8 (domain begin residue: 1, domain end residue: 520), O15550", "sequence (O15550 whole entry, the tested form may be a part)": "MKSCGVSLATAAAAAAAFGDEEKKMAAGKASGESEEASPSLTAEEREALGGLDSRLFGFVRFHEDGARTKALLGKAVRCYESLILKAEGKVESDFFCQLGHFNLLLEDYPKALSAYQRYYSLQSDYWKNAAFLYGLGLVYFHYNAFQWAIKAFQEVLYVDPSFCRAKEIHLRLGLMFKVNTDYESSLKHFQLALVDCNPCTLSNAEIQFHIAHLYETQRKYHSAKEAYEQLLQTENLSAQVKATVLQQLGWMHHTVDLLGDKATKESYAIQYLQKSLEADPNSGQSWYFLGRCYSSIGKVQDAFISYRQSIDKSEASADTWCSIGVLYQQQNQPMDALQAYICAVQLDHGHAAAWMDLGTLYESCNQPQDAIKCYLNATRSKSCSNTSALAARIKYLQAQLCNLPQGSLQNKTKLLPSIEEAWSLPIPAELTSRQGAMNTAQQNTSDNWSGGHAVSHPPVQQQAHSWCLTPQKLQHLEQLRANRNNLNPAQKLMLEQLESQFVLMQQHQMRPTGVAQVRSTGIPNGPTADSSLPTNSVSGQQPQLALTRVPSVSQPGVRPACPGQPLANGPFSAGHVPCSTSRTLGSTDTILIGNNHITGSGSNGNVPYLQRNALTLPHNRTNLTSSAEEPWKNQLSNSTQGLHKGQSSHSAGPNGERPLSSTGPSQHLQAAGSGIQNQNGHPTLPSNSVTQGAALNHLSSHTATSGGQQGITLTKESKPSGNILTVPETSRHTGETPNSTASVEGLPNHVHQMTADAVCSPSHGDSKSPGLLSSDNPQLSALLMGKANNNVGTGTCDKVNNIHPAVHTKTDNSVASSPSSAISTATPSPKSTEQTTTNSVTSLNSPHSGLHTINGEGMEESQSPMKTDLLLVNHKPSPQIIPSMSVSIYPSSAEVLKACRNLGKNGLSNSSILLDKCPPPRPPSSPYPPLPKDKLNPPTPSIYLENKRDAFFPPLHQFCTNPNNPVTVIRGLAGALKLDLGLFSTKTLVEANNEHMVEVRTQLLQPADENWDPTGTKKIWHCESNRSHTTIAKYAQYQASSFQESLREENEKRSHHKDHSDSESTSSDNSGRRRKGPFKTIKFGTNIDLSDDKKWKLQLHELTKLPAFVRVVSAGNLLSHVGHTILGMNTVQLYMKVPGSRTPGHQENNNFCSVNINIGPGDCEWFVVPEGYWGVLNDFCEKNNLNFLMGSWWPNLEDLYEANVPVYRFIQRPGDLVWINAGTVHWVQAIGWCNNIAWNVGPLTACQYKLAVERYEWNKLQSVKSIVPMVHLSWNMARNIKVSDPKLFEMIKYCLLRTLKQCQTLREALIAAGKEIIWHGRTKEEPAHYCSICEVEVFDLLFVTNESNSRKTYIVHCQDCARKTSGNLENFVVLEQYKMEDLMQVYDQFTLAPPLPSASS", "experiment": "phage ELISA signal ratio (GST-PRM binding over GST background); higher = stronger binding of peptide-phage to the PRM", "procedure,_shortened": "(§1)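 Human peptide recognition domains were expressed in 96-well plates as fusions to the C-terminus of glutathione S-transferase (GST) and selected against an M13 phage library displaying randomized hexadecapeptides, cysteine-free and glycine-flanked, on the gene-8 major coat protein. Five selection rounds were run, and approximately 48 individual clones from rounds 4 and 5 were tested by phage ELISA. Each value is the ELISA signal on the GST-domain fusion divided by the signal on GST alone. Positive clones were sequenced.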"}
{"binder": "WENIWDDMIEQIIIPQ", "phage ELISA signal ratio": 8.83}
{"binder": "YMEMVWDTIQIQPPQD", "phage ELISA signal ratio": 6.38}
{"target": "HSPA9 438-651 HSP70 (domain begin residue: 438, domain end residue: 651), P38646", "sequence (P38646 whole entry)": "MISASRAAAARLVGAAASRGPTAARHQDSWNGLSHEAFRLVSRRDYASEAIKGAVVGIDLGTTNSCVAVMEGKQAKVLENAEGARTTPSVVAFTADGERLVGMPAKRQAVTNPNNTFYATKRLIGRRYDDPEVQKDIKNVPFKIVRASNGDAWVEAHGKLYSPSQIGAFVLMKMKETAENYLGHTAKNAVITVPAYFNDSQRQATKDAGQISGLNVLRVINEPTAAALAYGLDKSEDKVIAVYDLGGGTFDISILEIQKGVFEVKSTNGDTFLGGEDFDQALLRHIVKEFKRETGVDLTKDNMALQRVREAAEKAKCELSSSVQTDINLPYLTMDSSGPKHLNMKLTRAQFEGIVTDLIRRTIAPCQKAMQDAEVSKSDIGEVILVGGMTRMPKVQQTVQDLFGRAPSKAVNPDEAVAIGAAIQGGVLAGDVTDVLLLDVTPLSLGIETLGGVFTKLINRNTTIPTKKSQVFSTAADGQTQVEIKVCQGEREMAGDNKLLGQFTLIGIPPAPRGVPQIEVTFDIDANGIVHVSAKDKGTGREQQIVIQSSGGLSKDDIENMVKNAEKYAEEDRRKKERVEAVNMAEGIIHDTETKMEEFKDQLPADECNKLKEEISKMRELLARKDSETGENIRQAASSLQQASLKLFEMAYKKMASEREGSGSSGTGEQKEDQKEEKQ", "experiment": "phage ELISA signal ratio (GST-PRM binding over GST background); higher = stronger binding of peptide-phage to the PRM", "procedure,_shortened": "as §1"}
{"binder": "VITMDQSQWDDVMFWL", "phage ELISA signal ratio": 27.3}
{"binder": "STEFFYDWGYWEQMIE", "phage ELISA signal ratio": 19.8}
{"binder": "PTLLLWQQIDQVMMKK", "phage ELISA signal ratio": 20.8}
{"target": "T1, RARA 175-421 Hormone_recep (domain begin residue: 175, domain end residue: 421), P10276", "T1 chain": "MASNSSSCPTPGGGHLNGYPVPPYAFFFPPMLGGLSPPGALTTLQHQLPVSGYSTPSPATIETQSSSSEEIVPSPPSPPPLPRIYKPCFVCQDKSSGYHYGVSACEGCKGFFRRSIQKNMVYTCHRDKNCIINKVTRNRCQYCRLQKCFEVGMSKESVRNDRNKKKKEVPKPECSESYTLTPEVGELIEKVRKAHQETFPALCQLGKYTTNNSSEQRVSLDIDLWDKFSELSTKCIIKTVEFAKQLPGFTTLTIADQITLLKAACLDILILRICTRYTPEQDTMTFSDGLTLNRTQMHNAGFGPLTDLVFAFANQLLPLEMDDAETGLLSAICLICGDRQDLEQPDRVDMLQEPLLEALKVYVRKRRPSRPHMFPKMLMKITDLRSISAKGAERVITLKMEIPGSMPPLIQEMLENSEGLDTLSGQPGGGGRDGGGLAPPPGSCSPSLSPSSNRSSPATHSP", "experiment": "phage ELISA signal ratio (GST-PRM binding over GST background); higher = stronger binding of peptide-phage to the PRM", "procedure,_shortened": "as §1"}
{"binder": "STEFFYDWGYWEQMIE", "phage ELISA signal ratio": 9.16}
{"target": "KMT2C 995-1055 PHD (domain begin residue: 995, domain end residue: 1055)", "experiment": "phage ELISA signal ratio (GST-PRM binding over GST background); higher = stronger binding of peptide-phage to the PRM", "procedure,_shortened": "as §1"}
{"binder": "SIKGIYIDDVLRLIDQ", "phage ELISA signal ratio": 6.63}
{"target": "T2, LBR 1-67 LBR_tudor (domain begin residue: 1, domain end residue: 67), Q14739", "T2 chain": "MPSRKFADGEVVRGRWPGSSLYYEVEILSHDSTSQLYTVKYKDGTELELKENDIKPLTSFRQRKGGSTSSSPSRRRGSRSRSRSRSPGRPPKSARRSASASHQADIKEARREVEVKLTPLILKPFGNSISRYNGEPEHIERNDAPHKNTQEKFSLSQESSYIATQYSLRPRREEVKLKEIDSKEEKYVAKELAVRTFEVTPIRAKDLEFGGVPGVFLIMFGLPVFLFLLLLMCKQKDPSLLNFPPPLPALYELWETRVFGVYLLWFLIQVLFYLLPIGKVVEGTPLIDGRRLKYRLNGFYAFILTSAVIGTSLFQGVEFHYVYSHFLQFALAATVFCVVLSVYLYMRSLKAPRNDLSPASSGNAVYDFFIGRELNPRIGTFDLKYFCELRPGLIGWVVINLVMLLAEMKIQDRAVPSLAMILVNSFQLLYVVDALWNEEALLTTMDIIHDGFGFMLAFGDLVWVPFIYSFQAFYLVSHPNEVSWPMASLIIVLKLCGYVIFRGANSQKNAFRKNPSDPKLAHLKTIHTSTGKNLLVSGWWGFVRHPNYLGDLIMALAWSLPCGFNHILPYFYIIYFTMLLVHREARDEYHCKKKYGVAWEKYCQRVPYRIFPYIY", "experiment": "phage ELISA signal ratio (GST-PRM binding over GST background); higher = stronger binding of peptide-phage to the PRM", "procedure,_shortened": "as §1"}
{"binder": "YGWETIWDTFPVDMPA", "phage ELISA signal ratio": 3.69}
{"binder": "FHGIWVQDELRVWMMD", "phage ELISA signal ratio": 8.63}
{"binder": "QQQKHPNFALHYHQDQ", "phage ELISA signal ratio": 6.64}
{"target": "KPNB1 1-876 IBN_N+Arm (domain begin residue: 1, domain end residue: 876), Q14974", "sequence (Q14974 whole entry)": "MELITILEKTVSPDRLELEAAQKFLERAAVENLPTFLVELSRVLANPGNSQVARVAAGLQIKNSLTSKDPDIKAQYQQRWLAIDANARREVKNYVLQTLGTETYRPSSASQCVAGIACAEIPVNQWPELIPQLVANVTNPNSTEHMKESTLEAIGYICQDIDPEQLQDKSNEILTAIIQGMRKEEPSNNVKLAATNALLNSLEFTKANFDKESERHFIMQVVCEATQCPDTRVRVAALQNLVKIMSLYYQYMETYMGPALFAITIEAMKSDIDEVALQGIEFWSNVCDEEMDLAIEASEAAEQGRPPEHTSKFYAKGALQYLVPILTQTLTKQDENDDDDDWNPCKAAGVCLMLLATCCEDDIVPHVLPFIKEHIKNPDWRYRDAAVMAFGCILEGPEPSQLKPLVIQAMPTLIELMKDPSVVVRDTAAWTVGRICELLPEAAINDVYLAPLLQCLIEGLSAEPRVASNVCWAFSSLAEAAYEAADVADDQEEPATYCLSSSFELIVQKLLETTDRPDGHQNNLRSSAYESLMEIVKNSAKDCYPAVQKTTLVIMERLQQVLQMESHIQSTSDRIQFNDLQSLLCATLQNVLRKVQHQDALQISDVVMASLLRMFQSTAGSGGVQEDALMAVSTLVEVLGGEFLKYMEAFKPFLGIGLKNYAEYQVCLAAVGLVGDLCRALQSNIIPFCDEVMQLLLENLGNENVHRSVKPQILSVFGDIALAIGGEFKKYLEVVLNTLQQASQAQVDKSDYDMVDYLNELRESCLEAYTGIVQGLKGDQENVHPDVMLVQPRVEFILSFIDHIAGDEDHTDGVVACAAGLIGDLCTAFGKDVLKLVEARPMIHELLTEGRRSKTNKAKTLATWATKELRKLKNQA", "experiment": "phage ELISA signal ratio (GST-PRM binding over GST background); higher = stronger binding of peptide-phage to the PRM", "procedure,_shortened": "as §1"}
{"binder": "LDWMSMFDDYSSLFSV", "phage ELISA signal ratio": 16.8}
{"binder": "WDWVVREMSFDEVFIF", "phage ELISA signal ratio": 20.4}
{"binder": "PHEFQWALWPSGVFVF", "phage ELISA signal ratio": 14}
{"target": "MAD2L1 2-205 HORMA (domain begin residue: 2, domain end residue: 205), Q13257", "sequence (Q13257 whole entry)": "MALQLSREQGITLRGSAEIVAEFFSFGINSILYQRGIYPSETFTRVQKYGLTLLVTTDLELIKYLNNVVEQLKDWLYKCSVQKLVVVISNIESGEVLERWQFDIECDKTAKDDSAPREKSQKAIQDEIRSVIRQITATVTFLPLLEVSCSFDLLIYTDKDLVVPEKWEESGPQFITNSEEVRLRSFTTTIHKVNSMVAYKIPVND", "experiment": "phage ELISA signal ratio (GST-PRM binding over GST background); higher = stronger binding of peptide-phage to the PRM", "procedure,_shortened": "as §1"}
{"binder": "SWWMLQGPKQMNEIHA", "phage ELISA signal ratio": 8.75}
{"target": "T3, LRP5 340-601 Ldl_recept_b (domain begin residue: 340, domain end residue: 601), O75197", "T3 chain": "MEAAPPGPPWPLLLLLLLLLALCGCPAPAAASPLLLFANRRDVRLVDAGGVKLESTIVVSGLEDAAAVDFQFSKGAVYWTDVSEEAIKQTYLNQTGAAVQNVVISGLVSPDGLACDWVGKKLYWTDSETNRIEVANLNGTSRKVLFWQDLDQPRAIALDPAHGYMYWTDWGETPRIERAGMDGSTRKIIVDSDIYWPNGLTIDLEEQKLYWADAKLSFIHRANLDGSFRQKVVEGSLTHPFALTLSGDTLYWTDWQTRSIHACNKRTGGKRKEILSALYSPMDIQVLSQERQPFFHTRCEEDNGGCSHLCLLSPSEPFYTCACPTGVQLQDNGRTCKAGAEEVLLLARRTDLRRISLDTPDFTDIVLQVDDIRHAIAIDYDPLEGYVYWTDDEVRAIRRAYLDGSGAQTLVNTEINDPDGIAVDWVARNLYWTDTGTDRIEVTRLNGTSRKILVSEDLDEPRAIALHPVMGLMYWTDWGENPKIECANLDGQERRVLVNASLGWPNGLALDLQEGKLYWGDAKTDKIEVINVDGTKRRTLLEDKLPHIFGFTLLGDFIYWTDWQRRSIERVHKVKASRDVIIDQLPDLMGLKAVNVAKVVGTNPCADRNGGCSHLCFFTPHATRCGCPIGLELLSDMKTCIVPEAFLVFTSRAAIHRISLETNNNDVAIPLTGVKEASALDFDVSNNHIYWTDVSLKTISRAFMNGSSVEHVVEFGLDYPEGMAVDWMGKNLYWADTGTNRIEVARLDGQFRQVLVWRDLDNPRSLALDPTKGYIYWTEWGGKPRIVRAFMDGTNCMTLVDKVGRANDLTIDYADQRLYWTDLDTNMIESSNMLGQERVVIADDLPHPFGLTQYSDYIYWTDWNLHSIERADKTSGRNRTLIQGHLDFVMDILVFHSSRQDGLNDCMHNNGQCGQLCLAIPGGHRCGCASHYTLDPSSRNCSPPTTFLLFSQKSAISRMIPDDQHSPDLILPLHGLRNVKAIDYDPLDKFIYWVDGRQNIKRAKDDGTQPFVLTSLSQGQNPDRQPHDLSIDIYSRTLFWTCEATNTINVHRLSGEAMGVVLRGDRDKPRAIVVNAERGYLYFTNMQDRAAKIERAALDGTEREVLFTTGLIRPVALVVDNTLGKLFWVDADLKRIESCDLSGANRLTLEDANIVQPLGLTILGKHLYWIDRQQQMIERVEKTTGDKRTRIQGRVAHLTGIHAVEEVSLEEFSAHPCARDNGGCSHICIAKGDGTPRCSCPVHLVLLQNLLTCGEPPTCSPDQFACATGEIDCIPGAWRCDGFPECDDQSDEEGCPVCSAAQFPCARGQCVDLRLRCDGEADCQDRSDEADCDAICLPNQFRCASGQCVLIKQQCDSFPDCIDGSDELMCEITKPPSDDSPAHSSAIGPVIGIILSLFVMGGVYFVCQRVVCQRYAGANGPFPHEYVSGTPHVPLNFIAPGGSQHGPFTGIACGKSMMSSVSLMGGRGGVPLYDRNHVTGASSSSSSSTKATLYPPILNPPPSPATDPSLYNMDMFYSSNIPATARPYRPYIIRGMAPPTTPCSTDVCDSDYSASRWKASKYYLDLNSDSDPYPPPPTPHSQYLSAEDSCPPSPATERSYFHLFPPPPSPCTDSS", "experiment": "phage ELISA signal ratio (GST-PRM binding over GST background); higher = stronger binding of peptide-phage to the PRM", "procedure,_shortened": "as §1"}
{"binder": "EWSSNEWWDAYSAMTV", "phage ELISA signal ratio": 7.31}
